Data published in PubChem BioAssay (NCI).
This is part of a sample that, as a whole, favours compounds with a hit. Of some 79,000 tested, about 15% had one in any assay. Active and inactive are the calls of the source. Cut-off read from the data, not from the text of the source: active = growth inhibition above about 70%; inactive = the rest.

Key:
[1] = NCI Yeast Anticancer Drug Screen. Data for the rad50 strain (AID 155);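 note: 0% = growth of vehicle-only cultures of the same strain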; settings: S. cerevisiae rad50 strain growth inhibition; at 50.0 µM; active compounds read high
Outline: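 Inhibition values express reduced yeast growth in compound-treated cultures relative to vehicle-treated controls.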

[2] = NCI Yeast Anticancer Drug Screen. Data for the mec2-1 strain (AID 157); settings: S. cerevisiae mec2-1 strain, at 50.0 µM, active compounds read high
Outline: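 mec2-1 yeast strain, carrying an alteration in DNA damage repair or cell cycle control, was exposed to compounds; growth inhibition was measured relative to vehicle-treated controls.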

[3] = NCI Yeast Anticancer Drug Screen. Data for the sgs1 mgt1 strain (AID 161);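 note: 0% = growth of cultures given vehicle only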; settings: S. cerevisiae sgs1 mgt1 strain, at 50.0 µM, active compounds read high
Outline: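 Compounds are added to genetically altered yeast, and growth is compared with cultures given vehicle alone to give percent inhibition.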

[4] = NCI Yeast Anticancer Drug Screen. Data for the cln2 rad14 strain (AID 165);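 note: 0% = growth equal to vehicle treated cultures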; settings: S. cerevisiae cln2 rad14 strain, at 50.0 µM, active compounds read high
Outline: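 Yeast carrying cln2 and rad14 alterations (cell cycle control and DNA damage repair) were exposed to compounds. Growth inhibition was measured against vehicle-treated controls.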

[5] = NCI Yeast Anticancer Drug Screen. Data for the bub3 strain (AID 167); settings: S. cerevisiae bub3 mutant strain, at 50.0 µM, active compounds read high
Outline: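 Steps: expose the mutant yeast strain to compound; grow alongside vehicle-treated cultures; measure growth; express inhibition against the vehicle cultures.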

[6] = NCI Yeast Anticancer Drug Screen. Data for the mlh1 rad18 strain (AID 175); settings: S. cerevisiae mlh1 rad18 strain growth inhibition; at 50.0 µM; active compounds read high
Outline: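 Growth inhibition of the yeast strain was measured after compound exposure and expressed relative to vehicle-treated controls. The strain carries defined defects in DNA damage repair.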

Measured: growth inhibition

O=C1C2=Nc3ccccc3C(O)N2c2ccccc21 (stereo unspecified)
inactive: [1] 12.8% | [2] 22.4% | [3] 12% | [4] 47.4% | [5] 17.3% | [6] 8.75%

CCOC(=O)c1ccc(-n2nc(C)cc(Cl)c2=O)cc1
inactive: [1] 1.3% | [2] -11.2% | [3] 10.8% | [4] -43% | [5] 20.4% | [6] -4.8%

CC(=O)Nc1ncc(CCC2OCCO2)c(=O)[nH]1
inactive: [1] -0.55% | [2] -25.1% | [3] 19.6% | [4] -0.25% | [5] 7.65% | [6] 6.85%

CCC[CH2][Sn]([C]#[C][Sn]([CH2]CCC)([CH2]CCC)[CH2]CCC)([CH2]CCC)[CH2]CCC
active: [1] 99.6% | [2] 98.8% | [3] 99.5% | [4] 99.2% | [5] 99.3% | [6] 99.4%

Nc1cc(S(N)(=O)=O)ccc1O
inactive: [1] 10.3% | [2] -11.6% | [3] -21.9% | [4] -10.6% | [5] -12% | [6] 12.4%

O=C(OCc1ccccc1CN1CCCC1)c1ccc([N+](=O)[O-])cc1Cl
inactive: [1] -13% | [2] -15.8% | [3] -13.7% | [4] -52.7% | [5] -0.9% | [6] -54.8%

O=C1CC2(CCCCC2)C(=O)N1c1cc([N+](=O)[O-])ccn1
inactive: [1] 25.4% | [2] 14.7% | [3] 0.8% | [4] 17.6% | [5] 10% | [6] 19.8%

CC[n+]1ccc(/C=C\c2c(Cl)cccc2Cl)cc1
inactive: [1] -1.45% | [2] -17.6% | [3] 5.65% | [4] 3% | [5] 7.8% | [6] 12.1%

CC1=C(C(=O)OCCO[N+](=O)[O-])C(c2ccccc2C(F)(F)F)C(C(=O)OC(C)C)=C(C)N1 (stereo unspecified)
inactive: [1] 45.5% | [2] 17.4% | [3] 32.9% | [4] 53% | [5] 30% | [6] -27.1%

COC1/C=C/OC2(C)Oc3c(C)c(O)c4c(O)c(c(C=NNC(=O)c5ccc(N)cc5)c(O)c4c3C2=O)NC(=O)/C(C)=C/C=C/C(C)C(O)C(C)C(O)C(C)C(OC(C)=O)C1C (stereo unspecified)
inactive: [1] -3.55% | [2] 13.5% | [3] -3.25% | [4] -17.6% | [5] -5.3% | [6] 29.4%

CCOc1ccc2ccc3ccccc3c2c1NC(C)=O
inactive: [1] 10.4% | [2] 2.3% | [3] 12.2% | [4] 32% | [5] 3.6% | [6] 6.25%

COc1ccc(-c2cc(N3CCN(c4ccccc4)CC3)c(C#N)c(=O)o2)cc1
inactive: [1] 25.1% | [2] 3.3% | [3] 18.5% | [4] 15.8% | [5] -2.1% | [6] 12.1%

C/C(=N\Nc1ccc([N+](=O)[O-])cc1)C(=O)N(C)Nc1ccccc1
inactive: [1] -6% | [2] -54.2% | [3] -38% | [4] -5.7% | [5] -59.7% | [6] -5.4%

C=CCNC(=O)CN(CC(=O)OC)C1CCCCC1N(CC(=O)OC)CC(=O)OC (stereo unspecified)
inactive: [1] -8.3% | [2] -6.6% | [3] -1.8% | [4] 6.75% | [5] 2% | [6] 1.75%

O=C1OI(=O)(O)c2ccccc21 (stereo unspecified)
inactive: [1] -4.35% | [2] -5.95% | [3] -7.5% | [4] -36.6% | [5] 5.2% | [6] 2.5%

CCN(CC)Cc1ncccc1O
inactive: [1] 8.5% | [2] -15.8% | [3] -22.4% | [4] -2.25% | [5] -5.8% | [6] 16.1%

CC(C)NC(=O)OCc1nnn2c1CCC2
inactive: [1] -6.9% | [2] 0.05% | [3] -12.5% | [4] -22.7% | [5] -0.05% | [6] -4.05%

Cc1ccc(C)c(N2C(=O)C(=O)C(c3nc4ccccc4o3)/C(=N/N)C2=O)c1 (stereo unspecified)
inactive: [1] -18.8% | [2] 34% | [3] 14.2% | [4] -17% | [5] 5.25% | [6] -17.8%

Nc1[nH]nc2nc3n(c(=O)c12)CCCCC3
inactive: [1] 7.1% | [2] 19.7% | [3] 5.6% | [4] 5.55% | [5] -5.75% | [6] -4.15%

Cc1sc2c(c1C)/C(=N\O)c1cccn1-2
inactive: [1] -0.05% | [2] -3.4% | [3] 34% | [4] 26% | [5] 14.4% | [6] -11.6%

CC(C)c1ccc(O)c(Cc2cc(C(C)C)cc(Cc3cc(C(C)C)ccc3O)c2O)c1
inactive: [1] -14.3% | [2] -3.2% | [3] -10.2% | [4] 4.6% | [5] 1.1% | [6] -3.25%

O=c1[nH]c2cc([N+](=O)[O-])ccc2nc1/C(=N/Nc1ccccc1)C(O)c1ccc(C(O)/C(=N\Nc2ccccc2)c2cnc3cc([N+](=O)[O-])ccc3n2)cc1 (stereo unspecified)
inactive: [1] -4.05% | [2] -23.9% | [3] -11.4% | [4] 5.25% | [5] -6.45% | [6] -4.3%

CC1C(=O)OCC2=CCN3CCC(OC(=O)C(C)C1(C)O)C23 (stereo unspecified)
inactive: [1] 2.25% | [2] -15.8% | [3] -3.45% | [4] 8.05% | [5] 0.9% | [6] -32.5%

NC(=O)N/N=C/C1CCc2ccccc2C1 (stereo unspecified)
inactive: [1] 6.45% | [2] -10.4% | [3] -12.3% | [4] -6.2% | [5] -1.4% | [6] 1.5%

O=C(O)C1(Nc2ccc(Cl)cc2)CCCC1
inactive: [1] 14.3% | [2] -6.75% | [3] -12.6% | [4] -1.45% | [5] 9.65% | [6] 11.6%

COC1C2C[C@@H](O)CCC2C(C(=O)OCCl)C[C@H]1O (stereo partly specified)
inactive: [1] -12.4% | [2] -6.9% | [3] -11% | [4] -27.2% | [5] -10.6% | [6] -30.2%

CCOC(=O)NNC(=O)C1CSC(c2ccccc2)N1C(C)=O (stereo unspecified)
inactive: [1] -52.5% | [2] -13.4% | [3] -27.1% | [4] 10.5% | [5] 1.85% | [6] -22.3%

NC(CCCC(N)C(=O)c1ccccc1)C(=O)c1ccccc1 (stereo unspecified)
inactive: [1] -13.7% | [2] 2.35% | [3] -1.5% | [4] -15.5% | [5] -11.3% | [6] 3.35%

CCCCCCCCCCCCSC1=CC(=O)C(SCCCCCCCCCCCC)=CC1=O
inactive: [1] -15.8% | [2] -6.55% | [3] -5.6% | [4] -13.2% | [5] -4.5% | [6] -34.1%

O=C(OCC(Cl)(Cl)Cl)N1[C@@H]2C=C[C@@H](N1C(=O)OCC(Cl)(Cl)Cl)[C@@]13CCCCC21O3 (stereo partly specified)
inactive: [1] -55.7% | [2] 5.15% | [3] 0.45% | [4] 1.8% | [5] -4.95% | [6] 1.65%

O=C(O)C12CCC(CC1=O)C2 (stereo unspecified)
inactive: [1] 5.8% | [2] 4.4% | [3] 11.3% | [4] 13.7% | [5] -2% | [6] 14.1%

COC(=O)C1(Cc2ccc3c(c2)CCC3)Cc2cc3c(cc2C1)CCC3
inactive: [1] -16.1% | [2] 15.7% | [3] -40.2% | [4] 15.8% | [5] -0.35% | [6] -21.6%

O=c1cn[nH]c(=O)[nH]1
inactive: [1] 35.4% | [2] 0.7% | [3] 32.5% | [4] 10.8% | [5] 4.9% | [6] 11.5%

CCC(=O)/C=C/c1ccc(Cl)cc1
inactive: [1] 10.7% | [2] 8% | [3] 7.75% | [4] -25.6% | [5] -14.7% | [6] 11.3%

Nc1nc(Cl)cc(Oc2ccc(Cl)cc2)n1
inactive: [1] 9.65% | [2] -17.6% | [3] 22.6% | [4] 2.5% | [5] 17% | [6] -30.6%

NNc1cc(=O)[nH]c(N)n1
inactive: [1] -17.6% | [2] -18.6% | [3] -31.2% | [4] -19.1% | [5] -6.95% | [6] -29.9%

O=S1(=O)OCCC1C(O)(c1ccccc1)c1ccccc1 (stereo unspecified)
inactive: [1] 1.7% | [2] -3.65% | [3] 6.8% | [4] -49.3% | [5] 11.2% | [6] 16.9%

N=C(CNC(=O)OCc1ccccc1)N1CCCC1C(=O)O (stereo unspecified)
inactive: [1] 13.6% | [2] 2.8% | [3] 0.9% | [4] -1.7% | [5] -1.8% | [6] -6.95%

C=C1C(=O)OC2(C)CCC1CC1OC1(C)CCC=C(C)CCC2O (stereo unspecified)
inactive: [1] 3.7% | [2] -39.1% | [3] 17.4% | [4] 8% | [5] -17.7% | [6] -39.5%

CC1OC(=O)/C(=C\N(C)C)C1=O (stereo unspecified)
inactive: [1] 1.25% | [2] 9% | [3] 13.2% | [4] 42.5% | [5] 7.75% | [6] 8.6%

CC12CC(=O)OC(Cc3ccccc31)O2 (stereo unspecified)
inactive: [1] -50.4% | [2] -27.1% | [3] -51.7% | [4] -1.25% | [5] -63.6% | [6] -40.5%
